# Experimental data published in PubChem BioAssay (Tox21).
# “And” between values parts separate entries of the source, which are not always exact repeats. Identical values can stand only once. Inconclusive results are not listed. The source made the active and inactive calls. Calls come from the whole dose curve; as a rule, active = well fitted cell-killing curve with a large enough effect in the repeat runs; inconclusive = weak or mixed curves; inactive = flat fitted curve, though single readings scatter.
# Test: qHTS assay to identify small molecule antagonists of the estrogen related receptor (ERR) signaling pathway from Tox21 library - cell viability counter screen (AID 1224834); note: nearly all actives have a fitted effect of over 30% in size
# Details: ERR reporter cells viability, CellTiter-Fluor, 17.5 h; series mostly up to 92.4 µM
# Description: National Center for Advancing Translational Sciences [NCATS]
# NIH Chemical Genomics Center [NCGC]
# U.S. Environmental Protection Agency [EPA]
# National Institutes of Environmental Health Sciences [NIEHS]
# National Toxicology Program [NTP]
# U.S. Food and Drug Administration [FDA]
# Estrogen related receptors (ERRs), the first orphan nuclear receptors discovered, play an important role in the control of cellular energy metabolism. ERRs are required for high-energy production in response to the environmental challenges. ERR-alpha was also identified as an adverse marker for breast cancer progression; ERR-alpha-positive tumors have a poor prognosis. To screen and to identify environmental compounds that perturb the ERR signaling pathways could provide valuable information for potential therapeutic or preventive measures in the treatment of metabolic disease. To differentiate true ERR antagonists or agonist from cytotoxic substances, the assay is multiplexed with cell viability assay.
# Tox21 Assay Protocol Summary:
# The ERR cells were dispensed at 2,000 cells/5 ul/well in 1536-well white plates using a Multidrop dispenser. After the assay plates were incubated at a 37 C/5% CO2 incubator for 6 hours, 23 nL of compounds dissolved in DMSO, positive and negative controls or DMSO only was transferred to the assay plate by a pin tool. The plates were incubated at 37 C for 17.5 hours. 1 ul/well of CellTiter-Fluor reagent was added into the assay plates using a Flying Reagent Dispenser. After 30-minute incubation at 37 C/5% CO2, the fluorescence intensity in the plates was measured using a ViewLux plate reader.
# Potency is the fitted concentration of half-maximal effect.
row,Compound,Potency
1,Cc1cc(N)c(S(=O)(=O)O)cc1Cl,inactive
2,O=[N+]([O-])c1ccccc1Nc1ccccc1,inactive
3,Oc1ccc(C2(c3ccc(O)cc3)CC3CC2C2CCCC32)cc1 (stereo not given),58.7 µM (active)
4,CCOc1nc2cccc(C(=O)OC(C)OC(=O)OC3CCCCC3)c2n1Cc1ccc(-c2ccccc2-c2nn[nH]n2)cc1 (stereo not given),54.4 µM (active)
5,NC(=O)C1(N2CCCCC2)CCN(CCCN2c3ccccc3CCc3ccc(Cl)cc32)CC1,29.8 µM (active)
6,CNC(=O)c1ccccc1,inactive
7,Oc1ccc(N=Nc2ccccc2)cc1,49.2 µM (active)
8,N=C1N=C(N)c2ccccc21,43.3 µM (active)
9,O=C1CCCCCN1SSN1CCCCCC1=O,inactive
10,CCN(CC)CCCC(C)Nc1c2ccc(Cl)cc2nc2ccc(OC)cc12 (stereo not given),5.96 µM (active)
11,CCCC/C=C/CCCCO,inactive
12,C[n+]1cc2c3c(ccc2c2ccc4cc5c(cc4c21)OCO5)OCO3,2.91 µM (active)
13,O=C(Nc1cccc(Cl)c1)OCC#CCCl,54.5 µM (active)
14,Fc1ccc(C(c2ccc(F)cc2)N2CCN(C/C=C/c3ccccc3)CC2)cc1,26.6 µM (active)
15,N#CC1(c2ccc(F)cc2)CCC(=O)CC1,inactive
16,CCC1=C[C@@H]2CN(C1)Cc1c([nH]c3ccccc13)[C@@](C(=O)OC)(c1cc3c(cc1OC)N(C)[C@H]1[C@@](O)(C(=O)OC)[C@H](OC(C)=O)[C@]4(CC)C=CCN5CC[C@]31[C@@H]54)C2,0.0188 µM (active)
17,Oc1cc2ccccc2c2ccccc12,8.63 µM (active)
18,CCCCCCCC[P+](CCCCCCCC)(CCCCCCCC)CCCCCCCC,9.63 µM (active)
19,Oc1c(Cl)cc(Cl)c2cccnc12,13.3 µM (active)
20,C=C(C)C(=O)OCC(O)COc1ccc(C(C)(C)c2ccc(OCC(O)COC(=O)C(=C)C)cc2)cc1 (stereo not given),48.6 µM (active)

row,Compound,Potency
1,Cc1[nH]nc2c1N=C(c1ccccc1Cl)c1cc([N+](=O)[O-])ccc1N2,24.3 µM (active)
2,CCCC(c1cc(C(C)(C)C)c(O)cc1C)c1cc(C(C)(C)C)c(O)cc1C,19.6 µM (active)
3,NC(=O)CC[C@@H]1NC(=O)[C@H](Cc2ccccc2)NC(=O)[C@H](Cc2ccc(O)cc2)NC(=O)CCSSC[C@@H](C(=O)N2CCC[C@H]2C(=O)N[C@@H](CCCN=C(N)N)C(=O)NCC(N)=O)NC(=O)[C@H](CC(N)=O)NC1=O,inactive
4,O=C(OCC(COC(=O)c1ccccc1)(COC(=O)c1ccccc1)COC(=O)c1ccccc1)c1ccccc1,inactive
5,Cc1cc(O)c(C(C)(C)C)cc1Sc1cc(C(C)(C)C)c(O)cc1C,30.6 µM (active)
6,Cc1c(C)c2c(c(C)c1O)CCC(C)(COc1ccc(CC3SC(=O)NC3=O)cc1)O2 (stereo not given),inactive
7,CCC(Cl)C(Cl)C(Cl)CC(Cl)C(Cl)C(C)Cl (stereo not given),inactive
8,CC(C)(C)CC(C)(C)c1ccc(O)c(Cc2ccc(Cl)cc2Cl)c1,23.7 µM (active)
9,CN(C/C=C/C#CC(C)(C)C)Cc1cccc2ccccc12,inactive
10,CN(C)CCCOC1(Cc2ccccc2)CCCCCC1,inactive
11,CC(C)(C)NC(=O)[C@@H]1C[C@@H]2CCCC[C@@H]2CN1C[C@@H](O)[C@H](Cc1ccccc1)NC(=O)[C@H](CC(N)=O)NC(=O)c1ccc2ccccc2n1,24.7 µM (active)
12,CN1CCC(Nc2ncc3ncnc(Nc4ccc(F)c(Cl)c4)c3n2)CC1,26.6 µM (active)
13,COC(=O)C1=C(C)NC(C)=C(C(=O)OCCc2ccc(N3CCN(C(c4ccccc4)c4ccccc4)CC3)cc2)C1c1cccc([N+](=O)[O-])c1 (stereo not given),inactive
14,CN(C)[C@@H]1C(=O)C(C(N)=O)=C(O)[C@@]2(O)C(=O)C3=C(O)c4c(O)cccc4C[C@H]3C[C@@H]12,inactive
15,CC(C)C(C)(C)C(C)(C)C(C)(C)S,inactive
16,Clc1ccc2nsnc2c1NC1=NCCN1,inactive
17,COC(=O)C1=C(C)NC(C)=C(C(=O)OCC(C)C)C1c1ccccc1[N+](=O)[O-] (stereo not given),21.7 µM (active) and 29.8 µM (active)
18,Cc1cccc(CN2CCN(C(c3ccccc3)c3ccc(Cl)cc3)CC2)c1 (stereo not given),inactive
19,N=C1N=C(N)c2cc3ccccc3cc21,27.3 µM (active)
20,C=CC(=O)OCC(CO)(COC(=O)C=C)COC(=O)C=C,6.88 µM (active) and 13.7 µM (active)
